What all share (assay): DAPPL (digital affinity profiling via proximity ligation, sequencing); 10 mM Tris-HCl pH 7.5, 50 mM NaCl, 1 mM DTT, 4% glycerol, room temperature, 30 min; GST-TFs on glutathione beads, 16-mer random dsDNA library, 0.1% formaldehyde crosslink after washing; high values mean tight binding
One test addresses T1, FEV (Homo sapiens, UniProt Q99581 1-238).
T1 sequence: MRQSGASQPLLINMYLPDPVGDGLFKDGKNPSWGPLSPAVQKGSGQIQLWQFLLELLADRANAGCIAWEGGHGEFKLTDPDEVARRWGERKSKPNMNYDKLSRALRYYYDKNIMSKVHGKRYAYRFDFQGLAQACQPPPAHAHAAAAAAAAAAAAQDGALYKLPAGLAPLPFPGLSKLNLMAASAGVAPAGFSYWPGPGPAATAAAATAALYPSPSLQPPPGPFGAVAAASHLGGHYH
As to conditions: protein: recombinant; tags: N-terminal GST; dsDNA, one strand shown. The procedure, abridged:
(§1)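 Binding signal is each hexamer's read frequency for a factor divided by its frequency in the tag-only sample. The factors were GST-fused human transcription factors from yeast, captured on glutathione beads, DNA-barcoded and pooled with that sample. Pools were incubated with 200 nmole of a random double-stranded 16-mer DNA library in Tris/NaCl/DTT/glycerol buffer at room temperature for 30 min, then washed, crosslinked with 0.1% formaldehyde, proximity-ligated with BsaI/T4 ligase (1 h, 37 °C), PCR-amplified and sequenced on an Illumina NextSeq500.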

A further test deals with ETV5 (Homo sapiens, UniProt P41161 1-510). The note with it: protein: recombinant; tags: N-terminal GST; dsDNA, one strand shown. In a few lines: as §1
The target of a further test is HSF1 (Homo sapiens, UniProt Q00613 1-529). The note with it: protein: recombinant; tags: N-terminal GST; chain copies: 3; dsDNA, one strand shown. The procedure, abridged: as §1
For the next test, the target named is T2, SPIC (Homo sapiens, UniProt Q8N5J4 1-248).
T2 sequence: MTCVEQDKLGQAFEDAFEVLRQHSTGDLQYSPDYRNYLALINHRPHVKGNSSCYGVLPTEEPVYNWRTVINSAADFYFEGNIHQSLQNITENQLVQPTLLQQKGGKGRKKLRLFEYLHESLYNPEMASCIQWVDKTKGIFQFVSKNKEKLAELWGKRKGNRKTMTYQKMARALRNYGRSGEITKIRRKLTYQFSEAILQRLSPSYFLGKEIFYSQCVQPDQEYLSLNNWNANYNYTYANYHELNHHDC
As to conditions: protein: recombinant; tags: N-terminal GST; dsDNA, one strand shown. The procedure, abridged: as §1

Another test addresses ELF4 (Homo sapiens, UniProt Q99607 1-663). The note with it: protein: recombinant; tags: N-terminal GST; dsDNA, one strand shown. In a few lines:
as §1

In a further test the target is T3, ELK4 (Homo sapiens, UniProt P28324-2 1-405).
T3 sequence: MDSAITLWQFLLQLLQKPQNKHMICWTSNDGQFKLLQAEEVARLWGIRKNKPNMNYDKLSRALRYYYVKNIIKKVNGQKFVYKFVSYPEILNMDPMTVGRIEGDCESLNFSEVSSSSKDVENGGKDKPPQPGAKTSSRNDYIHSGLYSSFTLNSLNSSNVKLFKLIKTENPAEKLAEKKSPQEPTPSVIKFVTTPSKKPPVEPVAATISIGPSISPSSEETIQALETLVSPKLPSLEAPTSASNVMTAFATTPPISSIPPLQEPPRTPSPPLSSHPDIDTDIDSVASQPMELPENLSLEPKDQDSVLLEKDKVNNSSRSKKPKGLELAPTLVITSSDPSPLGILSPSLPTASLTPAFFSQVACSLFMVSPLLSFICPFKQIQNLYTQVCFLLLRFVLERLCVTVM
The note with it: protein: recombinant; tags: N-terminal GST; dsDNA, one strand shown. The procedure, abridged: as §1

Another test has as its target T4, ETV2 (Homo sapiens, UniProt O00321 1-342).
T4 sequence: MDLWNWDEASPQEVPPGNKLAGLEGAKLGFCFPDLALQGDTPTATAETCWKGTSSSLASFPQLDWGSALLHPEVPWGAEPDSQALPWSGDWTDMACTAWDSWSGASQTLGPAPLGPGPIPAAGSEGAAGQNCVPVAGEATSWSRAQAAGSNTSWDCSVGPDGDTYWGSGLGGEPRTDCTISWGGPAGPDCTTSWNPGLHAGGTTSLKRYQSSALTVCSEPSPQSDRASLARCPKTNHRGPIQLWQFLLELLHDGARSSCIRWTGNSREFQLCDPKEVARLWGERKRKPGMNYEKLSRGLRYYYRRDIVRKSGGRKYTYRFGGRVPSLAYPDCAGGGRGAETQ
The note with it: protein: recombinant; tags: N-terminal GST; dsDNA, one strand shown. In a few lines:
as §1

In the next test the target is T5, ELF3 (Homo sapiens, UniProt P78545 1-371).
T5 sequence: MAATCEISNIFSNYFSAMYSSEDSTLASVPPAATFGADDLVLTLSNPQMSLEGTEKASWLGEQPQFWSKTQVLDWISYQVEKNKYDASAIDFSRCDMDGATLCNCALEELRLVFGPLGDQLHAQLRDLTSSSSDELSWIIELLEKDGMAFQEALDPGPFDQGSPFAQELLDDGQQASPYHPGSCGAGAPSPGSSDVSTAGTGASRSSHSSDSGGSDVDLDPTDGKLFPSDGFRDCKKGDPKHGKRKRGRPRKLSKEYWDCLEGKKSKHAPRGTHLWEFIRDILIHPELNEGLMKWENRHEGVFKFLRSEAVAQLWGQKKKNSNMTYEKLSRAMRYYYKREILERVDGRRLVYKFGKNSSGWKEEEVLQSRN
As to conditions: protein: recombinant; tags: N-terminal GST; dsDNA, one strand shown. The procedure, abridged:
as §1

In a further test the target is CRX (Homo sapiens, UniProt O43186 1-299). As to conditions: protein: recombinant; tags: N-terminal GST; dsDNA, one strand shown. In a few lines:
as §1

Another test deals with ETV1 (Homo sapiens, UniProt P50549 1-477). As to conditions: protein: recombinant; tags: N-terminal GST; dsDNA, one strand shown. The procedure, abridged: as §1
The next test deals with T6, ERF (Homo sapiens, UniProt P50548 1-548).
T6 sequence: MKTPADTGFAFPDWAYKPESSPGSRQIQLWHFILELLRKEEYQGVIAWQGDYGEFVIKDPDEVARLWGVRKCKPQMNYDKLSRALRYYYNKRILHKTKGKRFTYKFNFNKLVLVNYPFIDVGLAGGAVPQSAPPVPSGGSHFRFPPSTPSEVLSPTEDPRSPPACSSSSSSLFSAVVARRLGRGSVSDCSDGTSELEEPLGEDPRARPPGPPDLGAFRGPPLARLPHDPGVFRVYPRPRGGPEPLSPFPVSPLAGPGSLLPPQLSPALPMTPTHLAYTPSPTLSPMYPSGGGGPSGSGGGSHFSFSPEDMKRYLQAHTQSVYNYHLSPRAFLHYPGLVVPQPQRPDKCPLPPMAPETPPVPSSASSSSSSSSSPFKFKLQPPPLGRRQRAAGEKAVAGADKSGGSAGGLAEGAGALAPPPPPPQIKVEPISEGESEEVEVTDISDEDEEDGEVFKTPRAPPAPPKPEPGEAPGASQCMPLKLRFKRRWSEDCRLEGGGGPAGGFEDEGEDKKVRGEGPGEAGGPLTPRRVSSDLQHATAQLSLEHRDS
The note with it: protein: recombinant; tags: N-terminal GST; dsDNA, one strand shown. The procedure, abridged: as §1

In another test the target is T7, ETV3L (Homo sapiens, UniProt Q6ZN32 1-361).
T7 sequence: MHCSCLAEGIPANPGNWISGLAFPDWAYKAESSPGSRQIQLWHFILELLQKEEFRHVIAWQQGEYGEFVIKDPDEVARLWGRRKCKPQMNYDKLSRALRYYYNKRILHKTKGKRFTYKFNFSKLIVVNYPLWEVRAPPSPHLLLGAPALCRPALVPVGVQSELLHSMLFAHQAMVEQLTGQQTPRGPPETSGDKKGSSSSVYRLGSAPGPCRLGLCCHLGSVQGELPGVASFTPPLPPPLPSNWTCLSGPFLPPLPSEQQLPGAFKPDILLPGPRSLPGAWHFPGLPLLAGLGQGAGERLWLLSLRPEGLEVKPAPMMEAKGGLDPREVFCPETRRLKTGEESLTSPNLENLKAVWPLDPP
As to conditions: protein: recombinant; tags: N-terminal GST; dsDNA, one strand shown. The procedure, abridged: as §1

The target in another test is T8, ETS2 (Homo sapiens, UniProt P15036 1-469).
T8 sequence: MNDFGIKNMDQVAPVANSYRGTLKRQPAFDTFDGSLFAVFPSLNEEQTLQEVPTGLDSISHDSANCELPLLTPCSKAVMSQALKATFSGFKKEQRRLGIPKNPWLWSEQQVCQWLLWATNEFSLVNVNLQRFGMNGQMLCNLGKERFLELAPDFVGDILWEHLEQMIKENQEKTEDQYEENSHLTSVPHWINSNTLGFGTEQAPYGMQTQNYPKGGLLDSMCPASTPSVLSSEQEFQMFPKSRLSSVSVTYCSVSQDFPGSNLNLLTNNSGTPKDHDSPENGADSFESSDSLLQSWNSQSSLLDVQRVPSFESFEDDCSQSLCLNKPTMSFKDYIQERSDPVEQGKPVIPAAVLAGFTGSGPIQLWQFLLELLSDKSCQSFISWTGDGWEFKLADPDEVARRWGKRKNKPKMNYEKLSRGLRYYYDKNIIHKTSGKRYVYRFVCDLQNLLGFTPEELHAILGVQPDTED
As to conditions: protein: recombinant; tags: N-terminal GST; dsDNA, one strand shown. In a few lines:
as §1

In the next test the target is T9, SPDEF (Homo sapiens, UniProt O95238 1-335).
T9 sequence: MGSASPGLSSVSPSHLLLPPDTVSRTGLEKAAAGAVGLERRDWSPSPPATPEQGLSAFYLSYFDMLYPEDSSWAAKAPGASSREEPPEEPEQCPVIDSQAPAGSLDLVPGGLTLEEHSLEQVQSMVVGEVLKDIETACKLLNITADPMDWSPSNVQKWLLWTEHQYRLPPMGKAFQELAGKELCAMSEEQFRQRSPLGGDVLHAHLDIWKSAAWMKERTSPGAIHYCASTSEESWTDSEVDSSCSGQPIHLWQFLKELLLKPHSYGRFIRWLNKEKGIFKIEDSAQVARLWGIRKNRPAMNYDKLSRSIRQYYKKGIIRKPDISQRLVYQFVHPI
As to conditions: protein: recombinant; tags: N-terminal GST; dsDNA, one strand shown. In a few lines:
as §1

The next test has as its target T10, ETV7 (Homo sapiens, UniProt Q9Y603 1-341).
T10 sequence: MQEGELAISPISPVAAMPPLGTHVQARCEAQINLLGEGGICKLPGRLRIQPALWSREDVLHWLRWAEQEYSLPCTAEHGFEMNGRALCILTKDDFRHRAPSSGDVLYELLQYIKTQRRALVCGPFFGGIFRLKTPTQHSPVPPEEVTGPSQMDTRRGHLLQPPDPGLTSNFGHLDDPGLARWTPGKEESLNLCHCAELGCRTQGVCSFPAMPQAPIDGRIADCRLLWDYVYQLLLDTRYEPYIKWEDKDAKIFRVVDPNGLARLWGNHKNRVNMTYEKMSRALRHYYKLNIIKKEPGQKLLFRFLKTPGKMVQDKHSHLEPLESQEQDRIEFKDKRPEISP
The note with it: protein: recombinant; tags: N-terminal GST; dsDNA, one strand shown. In a few lines:
as §1

For a further test, the target named is T11, ELF5 (Homo sapiens, UniProt Q9UKW6-2 1-255).
T11 sequence: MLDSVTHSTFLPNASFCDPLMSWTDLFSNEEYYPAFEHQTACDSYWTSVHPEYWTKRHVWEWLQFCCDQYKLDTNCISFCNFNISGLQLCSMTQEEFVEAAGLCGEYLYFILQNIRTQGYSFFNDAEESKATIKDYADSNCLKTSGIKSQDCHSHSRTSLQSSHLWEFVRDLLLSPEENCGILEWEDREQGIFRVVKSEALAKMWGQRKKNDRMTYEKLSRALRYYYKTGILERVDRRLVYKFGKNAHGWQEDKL
The note with it: protein: recombinant; tags: N-terminal GST; dsDNA, one strand shown. The procedure, abridged:
as §1

For a further test, the target named is T12, ETV3 (Homo sapiens, UniProt P41162-2 1-143).
T12 sequence: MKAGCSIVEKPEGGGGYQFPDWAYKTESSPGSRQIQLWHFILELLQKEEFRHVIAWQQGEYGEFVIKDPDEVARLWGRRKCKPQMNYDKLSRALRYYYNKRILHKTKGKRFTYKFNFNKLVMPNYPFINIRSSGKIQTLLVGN
The note with it: protein: recombinant; tags: N-terminal GST; dsDNA, one strand shown. In a few lines:
as §1

Another test has as its target ETV6 (Homo sapiens, UniProt P41212 1-452). As to conditions: protein: recombinant; tags: N-terminal GST; dsDNA, one strand shown. In a few lines:
as §1

Sequence of CRX (O43186 whole entry): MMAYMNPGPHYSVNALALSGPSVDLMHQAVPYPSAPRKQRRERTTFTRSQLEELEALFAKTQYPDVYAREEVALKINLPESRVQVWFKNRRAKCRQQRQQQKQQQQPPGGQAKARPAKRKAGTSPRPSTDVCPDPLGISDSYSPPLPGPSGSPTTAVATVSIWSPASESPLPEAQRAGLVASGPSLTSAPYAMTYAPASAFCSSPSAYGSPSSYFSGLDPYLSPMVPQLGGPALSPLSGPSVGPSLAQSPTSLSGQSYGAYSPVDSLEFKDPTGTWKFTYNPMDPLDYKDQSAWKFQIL
Sequence of HSF1 (Q00613 whole entry): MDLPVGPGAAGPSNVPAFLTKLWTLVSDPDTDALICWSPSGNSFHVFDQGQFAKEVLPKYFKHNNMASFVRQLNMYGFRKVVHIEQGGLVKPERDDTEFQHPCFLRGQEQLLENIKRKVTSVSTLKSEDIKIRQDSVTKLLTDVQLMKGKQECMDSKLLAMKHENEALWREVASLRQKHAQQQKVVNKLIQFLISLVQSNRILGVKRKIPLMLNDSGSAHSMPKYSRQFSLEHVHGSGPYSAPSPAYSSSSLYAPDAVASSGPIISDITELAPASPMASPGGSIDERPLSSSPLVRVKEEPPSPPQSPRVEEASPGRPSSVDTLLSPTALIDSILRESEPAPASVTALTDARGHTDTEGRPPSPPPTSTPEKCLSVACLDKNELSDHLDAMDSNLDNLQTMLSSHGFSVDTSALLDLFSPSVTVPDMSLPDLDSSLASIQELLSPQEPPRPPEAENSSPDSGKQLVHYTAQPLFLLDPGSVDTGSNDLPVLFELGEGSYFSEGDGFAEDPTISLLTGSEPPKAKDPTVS
Sequence of ELF4 (Q99607 whole entry): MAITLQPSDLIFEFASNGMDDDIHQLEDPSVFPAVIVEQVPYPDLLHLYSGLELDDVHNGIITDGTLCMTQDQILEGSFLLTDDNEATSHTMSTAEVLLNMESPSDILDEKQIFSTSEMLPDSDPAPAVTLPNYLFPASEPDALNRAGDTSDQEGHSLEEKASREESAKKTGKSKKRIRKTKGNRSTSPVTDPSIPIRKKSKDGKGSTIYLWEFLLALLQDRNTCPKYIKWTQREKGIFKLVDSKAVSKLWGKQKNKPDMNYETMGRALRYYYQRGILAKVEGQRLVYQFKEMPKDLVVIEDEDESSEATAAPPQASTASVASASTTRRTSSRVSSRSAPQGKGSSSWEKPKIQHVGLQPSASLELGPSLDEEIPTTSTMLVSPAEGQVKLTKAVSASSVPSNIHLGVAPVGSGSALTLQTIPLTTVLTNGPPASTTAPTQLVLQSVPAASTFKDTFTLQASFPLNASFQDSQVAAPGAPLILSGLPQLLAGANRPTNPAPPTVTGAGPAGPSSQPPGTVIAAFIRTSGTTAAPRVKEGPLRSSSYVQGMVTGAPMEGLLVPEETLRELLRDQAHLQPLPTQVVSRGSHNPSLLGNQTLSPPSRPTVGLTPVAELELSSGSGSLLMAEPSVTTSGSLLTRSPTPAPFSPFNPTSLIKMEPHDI
Sequence of ETV5 (P41161 whole entry): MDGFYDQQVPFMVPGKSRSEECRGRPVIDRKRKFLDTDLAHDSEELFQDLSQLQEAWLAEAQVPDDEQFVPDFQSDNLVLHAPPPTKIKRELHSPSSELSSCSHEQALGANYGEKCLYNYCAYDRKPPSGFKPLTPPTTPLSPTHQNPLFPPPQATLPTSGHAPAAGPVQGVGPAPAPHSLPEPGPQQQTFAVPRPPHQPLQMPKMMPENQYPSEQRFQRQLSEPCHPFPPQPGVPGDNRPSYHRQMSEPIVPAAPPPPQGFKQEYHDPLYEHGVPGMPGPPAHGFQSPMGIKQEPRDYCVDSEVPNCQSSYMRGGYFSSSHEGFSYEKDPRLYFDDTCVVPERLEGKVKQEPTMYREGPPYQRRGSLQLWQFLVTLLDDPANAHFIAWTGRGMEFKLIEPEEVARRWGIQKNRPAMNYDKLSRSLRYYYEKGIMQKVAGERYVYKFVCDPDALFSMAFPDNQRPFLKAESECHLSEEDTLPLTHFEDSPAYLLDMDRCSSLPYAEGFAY
Sequence of ETV1 (P50549 whole entry): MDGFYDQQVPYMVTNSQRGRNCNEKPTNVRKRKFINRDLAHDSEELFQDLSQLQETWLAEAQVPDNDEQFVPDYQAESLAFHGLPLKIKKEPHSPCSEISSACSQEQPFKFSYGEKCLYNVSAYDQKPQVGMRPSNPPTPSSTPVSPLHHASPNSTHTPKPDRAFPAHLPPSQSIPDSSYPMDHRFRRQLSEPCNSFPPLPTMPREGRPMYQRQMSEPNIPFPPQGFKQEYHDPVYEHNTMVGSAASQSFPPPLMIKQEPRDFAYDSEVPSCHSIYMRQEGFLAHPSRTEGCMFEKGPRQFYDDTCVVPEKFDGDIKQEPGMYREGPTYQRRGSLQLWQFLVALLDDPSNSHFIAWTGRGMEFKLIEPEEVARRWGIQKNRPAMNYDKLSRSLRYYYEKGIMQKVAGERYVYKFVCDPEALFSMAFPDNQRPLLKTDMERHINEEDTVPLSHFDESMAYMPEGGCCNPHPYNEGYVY
Sequence of ETV6 (P41212 whole entry): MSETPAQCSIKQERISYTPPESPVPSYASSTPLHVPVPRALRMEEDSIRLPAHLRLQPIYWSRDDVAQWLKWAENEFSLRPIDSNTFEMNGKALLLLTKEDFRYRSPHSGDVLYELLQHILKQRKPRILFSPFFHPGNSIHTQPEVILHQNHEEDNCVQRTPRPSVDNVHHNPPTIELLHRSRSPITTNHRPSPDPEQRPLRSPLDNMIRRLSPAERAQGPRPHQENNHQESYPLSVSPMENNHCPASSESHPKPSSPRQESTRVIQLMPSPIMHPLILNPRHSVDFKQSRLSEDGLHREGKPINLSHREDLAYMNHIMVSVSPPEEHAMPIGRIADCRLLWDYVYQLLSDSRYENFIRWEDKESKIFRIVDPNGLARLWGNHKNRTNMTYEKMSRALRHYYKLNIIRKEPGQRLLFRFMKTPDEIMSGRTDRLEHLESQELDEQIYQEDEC

Regarding TAAAAA, the binding signal in the test with FEV was 1.29 fold enrichment (6-mer frequency, TF over GST control); with ETV5 it was 1.3 fold enrichment (6-mer frequency, TF over GST control); with HSF1 it was 1.56 fold enrichment (6-mer frequency, TF over GST control); with SPIC it was 1.34 fold enrichment (6-mer frequency, TF over GST control); with ELF4, 1.45 fold enrichment (6-mer frequency, TF over GST control); with ELK4 it was 1.34 fold enrichment (6-mer frequency, TF over GST control). Further, the binding signal is 1.4 fold enrichment (6-mer frequency, TF over GST control) with ETV2; 1.33 fold enrichment (6-mer frequency, TF over GST control) with ELF3; 1.82 fold enrichment (6-mer frequency, TF over GST control) with CRX; 1.26 fold enrichment (6-mer frequency, TF over GST control) in the test with ETV1; 1.37 fold enrichment (6-mer frequency, TF over GST control) in the test with ERF; 1.37 fold enrichment (6-mer frequency, TF over GST control) in the test with ETV3L. Moreover, the binding signal was 1.33 fold enrichment (6-mer frequency, TF over GST control) with ETS2; 1.32 fold enrichment (6-mer frequency, TF over GST control) with SPDEF; 1.31 fold enrichment (6-mer frequency, TF over GST control) in the test with ETV7; 1.29 fold enrichment (6-mer frequency, TF over GST control) in the test with ELF5; 1.25 fold enrichment (6-mer frequency, TF over GST control) with ETV3; 1.26 fold enrichment (6-mer frequency, TF over GST control) with ETV6.

The record behind these values is publication PMC7862700, “An all-to-all approach to the identification of sequence-specific readers for epigenetic DNA modifications on cytosine”.
